# Assay results as given in PMC7862700, “An all-to-all approach to the identification of sequence-specific readers for epigenetic DNA modifications on cytosine”.
# Assays:
# Test in all cases: DAPPL (digital affinity profiling via proximity ligation, sequencing); 10 mM Tris-HCl pH 7.5, 50 mM NaCl, 1 mM DTT, 4% glycerol, room temperature, 30 min; GST-TFs on glutathione beads, 16-mer random dsDNA library, 0.1% formaldehyde crosslink after washing; high values mean tight binding
# Details in all cases: protein: recombinant; tags: N-terminal GST; dsDNA, one strand shown
# ETV1 = ETV1 (Homo sapiens, UniProt P50549 1-477)
# Chain of ETV1 (P50549 whole entry, the tested form may be a part): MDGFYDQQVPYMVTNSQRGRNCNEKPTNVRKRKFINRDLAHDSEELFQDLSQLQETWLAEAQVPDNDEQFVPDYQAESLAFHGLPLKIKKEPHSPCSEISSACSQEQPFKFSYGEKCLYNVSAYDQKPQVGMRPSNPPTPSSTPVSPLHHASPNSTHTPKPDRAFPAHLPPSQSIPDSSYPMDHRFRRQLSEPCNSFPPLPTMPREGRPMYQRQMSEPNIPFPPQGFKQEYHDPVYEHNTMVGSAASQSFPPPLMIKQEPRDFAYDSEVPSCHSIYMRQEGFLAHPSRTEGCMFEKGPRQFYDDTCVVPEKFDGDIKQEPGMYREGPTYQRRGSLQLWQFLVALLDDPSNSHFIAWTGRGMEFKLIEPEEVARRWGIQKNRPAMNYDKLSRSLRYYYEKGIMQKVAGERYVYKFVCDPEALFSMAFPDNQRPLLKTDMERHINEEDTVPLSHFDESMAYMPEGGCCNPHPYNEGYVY
# In short: (§1)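 Human transcription factors fused to GST were expressed in yeast, captured on glutathione beads, given DNA barcodes and pooled with a GST-only negative control. Pools were incubated with 200 nmole of a 16-mer random double-stranded DNA library in Tris/NaCl/DTT/glycerol buffer at room temperature for 30 min. They were then washed, crosslinked with 0.1% formaldehyde, proximity-ligated (BsaI/T4 ligase, 1 h, 37 °C), PCR-amplified and sequenced on an Illumina NextSeq500. Binding signal is each 6-mer's read frequency for a factor divided by its frequency for the GST control.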
# ERF = target: T1, ERF (Homo sapiens, UniProt P50548 1-548)
# T1 sequence: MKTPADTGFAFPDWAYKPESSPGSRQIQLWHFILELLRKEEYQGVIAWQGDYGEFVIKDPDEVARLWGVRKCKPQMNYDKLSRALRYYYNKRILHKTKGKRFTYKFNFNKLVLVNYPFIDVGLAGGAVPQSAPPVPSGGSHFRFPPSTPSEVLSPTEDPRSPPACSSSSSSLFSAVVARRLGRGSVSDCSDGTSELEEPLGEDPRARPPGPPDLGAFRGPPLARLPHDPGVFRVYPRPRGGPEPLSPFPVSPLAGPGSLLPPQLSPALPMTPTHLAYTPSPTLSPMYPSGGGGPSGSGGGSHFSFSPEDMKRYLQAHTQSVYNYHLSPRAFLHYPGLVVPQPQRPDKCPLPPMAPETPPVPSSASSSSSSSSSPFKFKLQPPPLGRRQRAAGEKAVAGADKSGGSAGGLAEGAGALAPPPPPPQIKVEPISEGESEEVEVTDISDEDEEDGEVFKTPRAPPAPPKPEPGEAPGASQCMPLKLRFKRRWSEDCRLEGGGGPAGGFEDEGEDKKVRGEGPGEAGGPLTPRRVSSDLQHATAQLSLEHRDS
# In short: as §1
# ETV3L = target: T2, ETV3L (Homo sapiens, UniProt Q6ZN32 1-361)
# T2 sequence: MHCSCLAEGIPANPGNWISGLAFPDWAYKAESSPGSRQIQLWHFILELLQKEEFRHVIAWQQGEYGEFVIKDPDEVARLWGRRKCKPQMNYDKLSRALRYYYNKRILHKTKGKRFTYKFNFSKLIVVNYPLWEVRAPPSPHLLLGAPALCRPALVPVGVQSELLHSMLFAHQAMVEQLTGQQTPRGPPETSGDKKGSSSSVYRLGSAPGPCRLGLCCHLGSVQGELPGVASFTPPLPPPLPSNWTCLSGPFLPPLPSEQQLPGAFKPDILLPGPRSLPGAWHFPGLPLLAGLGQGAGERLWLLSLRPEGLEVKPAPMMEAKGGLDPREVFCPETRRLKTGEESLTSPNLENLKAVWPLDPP
# In short: as §1
# ETS2 = target: T3, ETS2 (Homo sapiens, UniProt P15036 1-469)
# T3 sequence: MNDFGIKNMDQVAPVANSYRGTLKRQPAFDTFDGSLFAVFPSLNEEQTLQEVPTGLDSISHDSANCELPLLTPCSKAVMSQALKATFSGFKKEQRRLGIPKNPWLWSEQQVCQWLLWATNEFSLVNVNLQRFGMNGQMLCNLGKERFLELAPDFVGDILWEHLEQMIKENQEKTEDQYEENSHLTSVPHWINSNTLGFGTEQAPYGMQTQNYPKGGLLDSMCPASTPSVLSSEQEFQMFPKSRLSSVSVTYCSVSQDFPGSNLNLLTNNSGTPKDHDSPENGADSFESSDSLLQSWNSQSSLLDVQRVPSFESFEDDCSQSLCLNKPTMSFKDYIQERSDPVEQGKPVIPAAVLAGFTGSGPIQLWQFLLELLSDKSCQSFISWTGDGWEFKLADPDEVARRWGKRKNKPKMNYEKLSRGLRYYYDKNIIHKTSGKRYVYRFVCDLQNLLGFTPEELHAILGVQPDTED
# In short: as §1
# SPDEF = target: T4, SPDEF (Homo sapiens, UniProt O95238 1-335)
# T4 sequence: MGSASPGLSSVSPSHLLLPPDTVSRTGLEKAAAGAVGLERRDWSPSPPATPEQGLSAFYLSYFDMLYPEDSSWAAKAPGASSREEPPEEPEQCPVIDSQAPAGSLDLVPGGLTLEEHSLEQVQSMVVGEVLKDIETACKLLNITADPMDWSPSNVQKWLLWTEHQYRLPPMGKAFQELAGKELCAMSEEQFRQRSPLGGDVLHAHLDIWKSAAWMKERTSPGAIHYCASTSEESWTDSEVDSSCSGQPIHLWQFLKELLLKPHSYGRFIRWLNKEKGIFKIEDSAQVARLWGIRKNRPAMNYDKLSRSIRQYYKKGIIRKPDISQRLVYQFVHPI
# In short: as §1
# ETV7 = target: T5, ETV7 (Homo sapiens, UniProt Q9Y603 1-341)
# T5 sequence: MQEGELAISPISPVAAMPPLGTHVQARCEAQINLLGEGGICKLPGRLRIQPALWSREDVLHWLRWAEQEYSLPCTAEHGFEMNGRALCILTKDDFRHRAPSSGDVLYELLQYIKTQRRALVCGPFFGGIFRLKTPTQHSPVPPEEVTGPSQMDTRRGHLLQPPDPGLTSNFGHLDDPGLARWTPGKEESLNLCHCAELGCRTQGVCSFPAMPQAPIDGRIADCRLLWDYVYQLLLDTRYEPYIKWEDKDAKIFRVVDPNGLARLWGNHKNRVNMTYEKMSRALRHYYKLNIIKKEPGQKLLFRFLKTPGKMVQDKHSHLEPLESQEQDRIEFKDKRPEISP
# In short: as §1
# ELF5 = target: T6, ELF5 (Homo sapiens, UniProt Q9UKW6-2 1-255)
# T6 sequence: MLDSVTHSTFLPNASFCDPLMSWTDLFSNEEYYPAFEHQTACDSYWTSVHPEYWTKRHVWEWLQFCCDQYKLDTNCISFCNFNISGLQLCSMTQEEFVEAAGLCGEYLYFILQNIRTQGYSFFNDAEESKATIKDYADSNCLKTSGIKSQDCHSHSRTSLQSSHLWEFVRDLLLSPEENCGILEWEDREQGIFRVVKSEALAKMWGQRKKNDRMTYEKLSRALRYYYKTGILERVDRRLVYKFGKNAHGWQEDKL
# In short: as §1
# ETV3 = target: T7, ETV3 (Homo sapiens, UniProt P41162-2 1-143)
# T7 sequence: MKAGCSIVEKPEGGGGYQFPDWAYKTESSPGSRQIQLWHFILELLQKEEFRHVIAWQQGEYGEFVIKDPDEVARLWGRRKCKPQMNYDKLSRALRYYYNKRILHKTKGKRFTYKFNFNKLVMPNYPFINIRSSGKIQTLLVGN
# In short: as §1
# ETV6 = ETV6 (Homo sapiens, UniProt P41212 1-452)
# Chain of ETV6 (P41212 whole entry): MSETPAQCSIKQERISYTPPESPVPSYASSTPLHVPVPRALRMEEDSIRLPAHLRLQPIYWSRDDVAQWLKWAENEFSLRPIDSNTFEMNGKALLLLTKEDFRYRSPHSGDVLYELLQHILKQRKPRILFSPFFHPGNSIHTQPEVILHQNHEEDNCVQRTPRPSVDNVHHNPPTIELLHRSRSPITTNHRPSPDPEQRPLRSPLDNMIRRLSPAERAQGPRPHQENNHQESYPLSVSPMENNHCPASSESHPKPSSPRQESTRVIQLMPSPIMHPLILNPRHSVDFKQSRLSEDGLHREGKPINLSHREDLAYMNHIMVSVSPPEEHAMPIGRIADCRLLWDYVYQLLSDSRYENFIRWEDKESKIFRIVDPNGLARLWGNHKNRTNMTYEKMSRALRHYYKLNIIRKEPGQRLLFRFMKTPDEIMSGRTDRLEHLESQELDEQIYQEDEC
# In short: as §1
sequence,measurement,setting,value
CCTCTA,binding signal,ETV1,"1.28 fold enrichment (6-mer frequency, TF over GST control)"
same,binding signal,ERF,"1.34 fold enrichment (6-mer frequency, TF over GST control)"
same,binding signal,ETV3L,"1.38 fold enrichment (6-mer frequency, TF over GST control)"
same,binding signal,ETS2,"1.46 fold enrichment (6-mer frequency, TF over GST control)"
same,binding signal,SPDEF,"1.32 fold enrichment (6-mer frequency, TF over GST control)"
same,binding signal,ETV7,"1.36 fold enrichment (6-mer frequency, TF over GST control)"
same,binding signal,ELF5,"1.48 fold enrichment (6-mer frequency, TF over GST control)"
same,binding signal,ETV3,"1.33 fold enrichment (6-mer frequency, TF over GST control)"
same,binding signal,ETV6,"1.3 fold enrichment (6-mer frequency, TF over GST control)"
